Inconclusive results are not listed.

A short description of this assay: qHTS Assay for Lipid Storage Modulators (AID 1519). The following applies: Drosophila S3 cells, BODIPY lipid droplet/cell ratio, laser cytometry; measured here: lipid channel max response; cells loaded with oleic acid. Put shortly:
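Cells seeded at 5,000 per well were treated with compounds over a concentration series and loaded with oleic acid (400 uM, as added). Lipid droplet fluorescence (488 nm excitation, 500-530 nm channel) was read by laser-scanning cytometry and normalized to 20 uM Triacsin C.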
(qHTS replaces the single test concentration by a dilution series.)
For the compound `COc1cc(OC)c(C(C)=O)c(O)c1C`, the max response is 27.6%.
As for `COc1ccc(-c2coc3c(O)c(OC)ccc3c2=O)cc1`, the figure is 28.5%; as for `COc1cc(O)c(C)c(O)c1`, 5.62%; as for `C=C1CCC(=O)C(C)CCC2C1CC2(C)C` (stereo not drawn), 14.5%.
To `CCCCN1CCCCC1C(=O)Nc1c(C)cccc1C` (stereo not drawn) belongs 21.2%.
As for `CC1(C)C(O)C=C[C@@]2(C)C1CC(=O)O[C@@]1(C)C3=CC(=O)OC(c4ccoc4)[C@]3(C)CCC21` (stereo partly drawn), the figure is 14.6%; as for `C=C1C(=O)OC2CC1C(OC(C)=O)CC(C)=CCCC(C)=CCC[C@@]2(C)O` (stereo partly drawn), 14.3%; as for `CC1(C)CC2C1CCC1(C)OC1CCC2(C)O` (stereo not drawn), 2.87%.
Turning to `C#C[C@]1(O)CCC2C3CCC4=Cc5oncc5C[C@@]4(C)C3CC[C@@]21C` (stereo partly drawn), the max response turned out to be 21.9%.
As for `Cc1cc(O)c(C=O)c(O)c1C(=O)O`, the figure is 11.5%; as for `COC(=O)CC1C(C)(C)C(OC(C)=O)[C@@]2(O)C=C3C4CC(=O)OC(c5ccoc5)[C@]4(C)CCC3[C@@]1(C)C2=O` (stereo partly drawn), 21.8%.
To `C=CC(C1=CC(=O)C=CC1=O)c1ccccc1` (stereo not drawn) belongs 16.8%; to `CC(=O)C1CCC2C3CC(C)C4=CC(=O)CC[C@@]4(C)C3C(O)C[C@@]12C` (stereo partly drawn), 24.3%.
As to `CO[C@]12CC(COC(=O)c3cncc(Br)c3)CN(C)[C@@H]1Cc1cn(C)c3cccc2c13` (stereo partly drawn), the max response was found to be 29%.
Regarding `CCOC(=O)C(Cc1ccc(O)cc1)NC(C)=O` (stereo not drawn), the max response came out at 13.9%.
To `COc1ccc(-c2coc3cc(O)ccc3c2=O)c(OC)c1` belongs 3.26%.
As for `COC(=O)CC1C(C)(C)C(OC(C)=O)C2CC3=C4CC(=O)OC(c5ccoc5)[C@]4(C)CCC3[C@@]1(C)C2=O` (stereo partly drawn), the figure is 10%; as for `COC(=O)c1cc(OC)c(=O)c2c(OC)c(OC)ccc2c1`, 7.78%.

The values are drawn from PubChem BioAssay (NCATS).
